# Data as given in PubChem BioAssay (Tox21).
# Where “and” joins values, the source holds several entries; their conditions need not be identical. Equal entries are not always repeated. Records with an inconclusive call do not appear. A call without a number means that no potency is given here. A number with no mark means an inactive call. Calls of active or inactive are those of the source. The call rests on the fitted dose curve; in most records, active means well fitted curve in the direction sought with a large enough effect in the repeat runs; inconclusive means weak or mixed curves; inactive means no such curve, though single readings can be large; an effect the other way counts as inactive or inconclusive.
# How the values were obtained:
# [1] = qHTS RealTime-Glo MT Cell Viability Assay in HEK293 cells - 16 hour (AID 1224872); further: nearly all actives have a fitted effect of over 50% in size; further: potency means the concentration at half of the fitted maximal effect
# Procedure, shortened: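 HEK293 cells were seeded at 600 cells/well together with NanoLuc luciferase and cell-permeant prosubstrate, preincubated 5 h at 37 C/5% CO2, then given compound in DMSO by pintool. Luminescence from viable-cell prosubstrate reduction was read repeatedly over 40 h.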
# [2] = qHTS RealTime-Glo MT Cell Viability Assay in HepG2 cells - 8 hour (AID 1224873); further: nearly all actives have a fitted effect of over 55% in size; further: potency means the concentration at half of the fitted maximal effect
# Procedure, shortened: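 HepG2 cells (600/well) mixed with RealTime-Glo MT reagent, settled 5 h at 37 C/5% CO2 before compound addition. Nonlytic NanoLuc luminescence from viable-cell prosubstrate reduction read repeatedly during 40 h treatment at 37 C.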
# [3] = qHTS RealTime-Glo MT Cell Viability Assay in HEK293 cells - 40 hour (AID 1224874); details: RealTime-Glo luminescence; max response: active compounds read low; further: nearly all actives have a fitted effect of over 50% in size; further: potency means the concentration at half of the fitted maximal effect
# Procedure, shortened: (§1)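 Tox21 screen in HEK293 using RealTime-Glo MT chemistry, with cells and reagent co-dispensed. Luminescence proportional to viable cell number was captured at intervals during 40 h compound exposure at 37 C.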
# [4] = A CellTox Green Cytotoxicity Assay to monitor cytotoxicity in HEK293 cells - 24 hour (AID 1224875); further: nearly all actives have a fitted effect of over 45% in size; further: potency means the concentration at half of the fitted maximal effect
# Procedure, shortened: (§2)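 Seeding of HEK293 cells together with cytotoxicity dye preceded a 5 h incubation at 37 C/5% CO2. Test compounds in DMSO were then added and fluorescence monitored across 40 h.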
# [5] = A CellTox Green Cytotoxicity Assay to monitor cytotoxicity in HepG2 cells - 16 hour (AID 1224876); further: nearly all actives have a fitted effect of over 45% in size; further: potency means the concentration at half of the fitted maximal effect
# Procedure, shortened: (§3)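 Nonlytic assay: viable cells exclude the dye, so fluorescence scales with cell death. HepG2 at 600 cells/well, compounds added after 5 h, signal read across 40 h.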
# [6] = qHTS RealTime-Glo MT Cell Viability Assay in HepG2 cells - 32 hour (AID 1224877); further: nearly all actives have a fitted effect of over 55% in size; further: potency means the concentration at half of the fitted maximal effect
# Procedure, shortened: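 HepG2 cells were seeded at 600 cells/well together with NanoLuc luciferase and a cell-permeant prosubstrate, preincubated 5 h at 37 C/5% CO2, then pin-dosed with compounds in DMSO. Nonlytic luminescence from viable cells was read at each time point.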
# [7] = A CellTox Green Cytotoxicity Assay to monitor cytotoxicity in HepG2 cells - 24 hour (AID 1224878); further: nearly all actives have a fitted effect of over 45% in size; further: potency means the concentration at half of the fitted maximal effect
# Procedure, shortened: as §3
# [8] = A CellTox Green Cytotoxicity Assay to monitor cytotoxicity in HepG2 cells - 40 hour (AID 1224879); further: nearly all actives have a fitted effect of over 40% in size; further: potency means the concentration at half of the fitted maximal effect
# Procedure, shortened: as §3
# [9] = qHTS RealTime-Glo MT Cell Viability Assay in HEK293 cells - 0 hour (AID 1224880); further: top concentration of the series differs between compounds; nearly all actives have a fitted effect of over 45% in size
# Procedure, shortened: as §1
# [10] = A CellTox Green Cytotoxicity Assay to monitor cytotoxicity in HEK293 cells - 32 hour (AID 1224881); further: nearly all actives have a fitted effect of over 40% in size; further: potency means the concentration at half of the fitted maximal effect
# Procedure, shortened: as §2
SMILES,Potency [1],Potency [2],max response [3] [%],Potency [4],Potency [5],Potency [6],Potency [7],Potency [8],Potency [9],Potency [10],Potency [3]
CCC(C)c1cc(C(C)(C)C)cc(-n2nc3ccccc3n2)c1O (stereo not given),inactive,inactive,9.2,inactive,inactive,inactive,inactive,inactive,inactive,inactive,
ClC1=C(Cl)[C@]2(Cl)[C@@H]3[C@@H]4C[C@@H]([C@H]5O[C@@H]45)[C@@H]3[C@@]1(Cl)C2(Cl)Cl,21.9 µM (active),43.6 µM (active),,49 µM (active),54.9 µM (active),49 µM (active),49 µM (active),49 µM (active),,43.6 µM (active),44.9 µM (active)
CN(C)C(=S)[S-].CN(C)C(=S)[S-].[Cu+2],1.89 µM (active),6.7 µM (active),,2.38 µM (active),4.23 µM (active),2.67 µM (active),2.38 µM (active),2.67 µM (active),,2.38 µM (active),1.19 µM (active)
O=c1[nH]c2ccccc2n1CCCN1CCC(n2c(=O)[nH]c3cc(Cl)ccc32)CC1,9.52 µM (active),inactive,,inactive,inactive,inactive,21.3 µM (active),23.9 µM (active),inactive,inactive,10.7 µM (active)
FC(Cl)(Cl)Cl,inactive,inactive,-2.7,inactive,inactive,inactive,inactive,inactive,inactive,inactive,
CN(C)CCc1c[nH]c2cccc(O)c12,inactive,inactive,-1.01,inactive,inactive,inactive,inactive,,inactive,inactive,
CCCCCCCCCC[N+](C)(C)CCCCCCCCCC,4.36 µM (active),19.5 µM (active),,15.5 µM (active),12.3 µM (active),7.76 µM (active),11 µM (active),8.71 µM (active),inactive,17.4 µM (active),0.977 µM (active)
C[C@@H]1CC[C@@]2(OC1)O[C@H]1[C@@H](O)[C@H]3[C@@H]4CC[C@H]5C[C@@H](O[C@@H]6O[C@H](CO)[C@H](O[C@@H]7O[C@H](CO)[C@@H](O)[C@H](O[C@@H]8OC[C@@H](O)[C@H](O)[C@H]8O)[C@H]7O[C@@H]7O[C@H](CO)[C@@H](O)[C@H](O[C@@H]8O[C@H](CO)[C@@H](O)[C@H](O)[C@H]8O)[C@H]7O)[C@H](O)[C@H]6O)[C@H](O)C[C@]5(C)[C@H]4CC[C@]3(C)[C@H]1[C@@H]2C,9.25 µM (active),16.4 µM (active),,1.31 µM (active),13.1 µM (active),23.2 µM (active),11.6 µM (active),11.6 µM (active),,1.64 µM (active),11.6 µM (active)
ClCCN1CCOCC1,inactive,inactive,-16.3,inactive,inactive,inactive,inactive,inactive,inactive,inactive,
N#CSCSC#N,12.6 µM (active) and 15.3 µM (active),21.7 µM (active),,54.4 µM (active),56.2 µM (active) and 24.3 µM (active),50.1 µM (active) and 19.3 µM (active),50.1 µM (active) and 19.3 µM (active),39.8 µM (active) and 17.2 µM (active),inactive,43.2 µM (active),11.2 µM (active) and 21.7 µM (active)
CCC(C)(C)C(=O)OC1=C(c2ccc(Cl)cc2Cl)C(=O)OC12CCCCC2,inactive,inactive,-14,inactive,inactive,inactive,inactive,inactive,,inactive,
N#Cc1ccccc1N,inactive,inactive,0.901,inactive,inactive,inactive,inactive,inactive,inactive,inactive,
Cc1cc(C)c(C2=C(OC(=O)CC(C)(C)C)C3(CCCC3)OC2=O)c(C)c1,inactive,inactive,-6.03,inactive,inactive,inactive,inactive,inactive,,inactive,
CCc1ccccc1C,inactive,inactive,0.859,inactive,inactive,inactive,inactive,inactive,inactive,inactive,
CCCCCCCCCCCCCCCCCCn1cc[n+](C)c1,24.4 µM (active),inactive,,21.7 µM (active),38.7 µM (active),24.4 µM (active),24.4 µM (active),19.4 µM (active),,19.4 µM (active),7.72 µM (active)
Fc1cccc(Cl)c1CCl,inactive,inactive,-1.59,inactive,inactive,inactive,inactive,inactive,inactive,inactive,
CC(=[OH+])/C=C(/C)[O-].CC(=[OH+])/C=C(\C)[O-].CC(=[OH+])/C=C(\C)[O-].[Fe],inactive,inactive,5.66,inactive,inactive,inactive,inactive,inactive,,inactive,
C=CCOC(N)=O,inactive,inactive,0.832,inactive,inactive,inactive,inactive,inactive,inactive,inactive,
ClC1=C(Cl)[C@]2(Cl)[C@@H]3[C@@H](Cl)[C@@H](Cl)C[C@@H]3[C@@]1(Cl)C2(Cl)Cl,inactive,inactive,15.9,inactive,inactive,inactive,inactive,inactive,,inactive,
Oc1ccccc1Br,inactive,inactive,3.02,inactive,inactive,inactive,inactive,inactive,,inactive,
